Inconclusive results are not listed. The source made the active and inactive calls. The call rests on the fitted dose curve; in most records, active means well fitted curve in the direction sought with a large enough effect; inconclusive means small, poorly fitted or top-dose-only effect, or another doubt; inactive means no such curve, though single readings can be large; an effect the other way counts as inactive or inconclusive.

The values below come from PubChem BioAssay (NCATS).

The first assay in a line: qHTS of pediatric cancer cell lines to identify multiple opportunities for drug repurposing: Primary screen for TC32 cells (AID 1347089). Further: on the % scale 0 is the no-effect control and ±100 the full control effect; nearly all actives have a fitted effect of over 60% in size. To be noted: TC32 Ewing sarcoma viability, CellTiter-Glo luminescence, 48 h; series mostly up to 45.8 µM; activity change, negative = cytotoxic: at the top concentration. In short, it runs like this:
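Measured quantity: luminescence from CellTiter-Glo, reflecting metabolically active TC32 cells following 48 h of compound. Curves came straight from multi-point titrations, with 8 or 11 points in primary and 11 in confirmatory screening.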
In general terms: Quantitative high-throughput screening tests each substance at several concentrations.
Turning to `CCN(CC)C(=O)[C@@H]1C=C2c3cccc4[nH]cc(c34)C[C@H]2N(C)C1`, the “activity change, negative = cytotoxic” value is -6.67% [at 154 µM] (inactive).

For the molecule `C#CC(O)(C=CCl)CC` (centres undefined), the “activity change, negative = cytotoxic” value was 12.5% (inactive).

With `CN(C)CCc1c[nH]c2cccc(OP(=O)(O)O)c12`, the “activity change, negative = cytotoxic” value is -0.866% [at 92.2 µM] (inactive).

Another assay is described as follows: qHTS of pediatric cancer cell lines to identify multiple opportunities for drug repurposing: Primary screen for SJ-GBM2 cells (AID 1347091).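 Further: plate controls were DMSO neutral control for no effect and bortezomib for full effect.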 To be noted: SJ-GBM2 viability, CellTiter-Glo luminescence, 48 h; series mostly up to 46 µM; activity change, negative = cytotoxic: at the top concentration. In short, it runs like this:
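Eight- or eleven-point concentration series, 48 h treatment at 37 degrees C in growth media; readout CellTiter-Glo luminescence. Potency and efficacy were taken from the concentration-response curves.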
As to `CCN(CC)C(=O)[C@@H]1C=C2c3cccc4[nH]cc(c34)C[C@H]2N(C)C1`, the “activity change, negative = cytotoxic” value was 7.03% [at 155 µM] (inactive).

As for `C#CC(O)(C=CCl)CC` (centres undefined), the “activity change, negative = cytotoxic” value was 22.7% (inactive).

For `CN(C)CCc1c[nH]c2cccc(OP(=O)(O)O)c12`, the “activity change, negative = cytotoxic” value is -6.59% [at 92.7 µM] (inactive).

The nature of a further assay: qHTS of pediatric cancer cell lines to identify multiple opportunities for drug repurposing: Primary screen for A673 cells (AID 1347092). Further: nearly all actives have a fitted effect of over 45% in size. Further: potency means the concentration at half of the fitted maximal effect. On activity change, negative = cytotoxic: on the % scale 0 is the no-effect control and ±100 the full control effect. To be noted: A673 Ewing sarcoma viability, CellTiter-Glo ATP luminescence, 48 h; series mostly up to 46 µM; activity change, negative = cytotoxic: at the top concentration. In short, it runs like this: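 Cells are plated, rested 5 h, dosed by pintool, incubated 48 h, then lysed with CellTiter-Glo and read by luminescence. DMSO is the neutral control; bortezomib at 2.3 uM final is the positive control.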
`CCN(CC)C(=O)[C@@H]1C=C2c3cccc4[nH]cc(c34)C[C@H]2N(C)C1`: the Potency was 56.6 µM (active).

On to `C#CC(O)(C=CCl)CC` (centres undefined), for which the “activity change, negative = cytotoxic” value is 13.2% (inactive).

For `CN(C)CCc1c[nH]c2cccc(OP(=O)(O)O)c12`, the “activity change, negative = cytotoxic” value is -16.7% [at 92.7 µM] (inactive).
